Data on 52 compounds can be found in PubChem BioAssay AID686979 (National Center for Advancing Translational Sciences (NCATS), 2013).

Screen size: about 420,000 compounds; about 50,000 (12%) were called active. Inconclusive results (about 26%) are left out. The sample holds actives, similar compounds and a random draw of the others, so the mix is not that of the screen. Unmarked numbers belong to inactive results. Calls come from the whole dose curve; as a rule, active = well fitted inhibition curve with a large enough effect; inconclusive = small, poorly fitted or top-dose-only effect; inactive = flat fitted curve, though single readings scatter.
% is set by controls: 0 for no effect and ±100 for the full control effect; potency is the fitted concentration of half-maximal effect.

This assay is described as follows: qHTS for Inhibitors of human tyrosyl-DNA phosphodiesterase 1 (TDP1): qHTS in cells in presence of CPT. Note: nearly all actives have a fitted effect of over 55% in size. The settings on record: chicken DT40 Tdp1-/-;hTDP1 cells + 20 nM CPT, ATP luminescence, 48 h; series mostly up to 46.2 µM; activity change, negative = growth inhibition: at the top concentration. The gist of the method:
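Chicken DT40 Tdp1-/- cells complemented with human TDP1, 400 cells/well, exposed to compounds plus 20 nM camptothecin for at least 48 h at 37 C; viability read as ATP content by CellTiter-Glo luminescence.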
For `Fc1ccc(COc2cccc(-c3n[nH]c(=S)o3)c2)cc1`, the “activity change, negative = growth inhibition” value is -2.08%.
The same measure, in the same setting: the value for `O=C(Nc1ccccc1Cl)Nn1cnnc1` was -0.423%; that for `Cc1cccc(CNC(=O)c2cnn(-c3nccc(-c4ccccc4F)n3)c2C2CC2)n1` was -0.952% [at 9.04 µM]; that for `Cc1ccc2oc(=O)c3cnn(CC(=O)N4CCN(c5cccc(Cl)c5)CC4)c3c2c1` was -20.3%.
Consider `CC(Oc1ccccc1)C(=O)Nc1c2c(nn1-c1ccccc1)CS(=O)C2` (configuration not stated), for which the “activity change, negative = growth inhibition” value is 4.72%.
Regarding `COCCNC(=O)c1ccc2c(c1)N=C(C)c1cc(C)ccc1S2`, the Potency was 0.517 µM (active).
Regarding `CC(CNC(=O)c1ccc(N)cc1)NC(=O)c1ccc(N)cc1` (configuration not stated), the “activity change, negative = growth inhibition” value was -14.5%.
Take `O=[N+]([O-])c1ccccc1SNc1ccccn1`: the Potency is 20.6 µM (active).
For `CCNC(=O)c1cccc(NC(=O)C2CC(=O)N(CCc3ccccc3)C2)c1` (configuration not stated), the “activity change, negative = growth inhibition” value was -1.71%.
Still for that read-out and setting: next, `CCOc1ccc(NC(=O)c2cc(C)nc3ccccc23)cc1`: 9.45%; `CS(=O)(=O)N1CCN(CC(=O)NC2CCCC2)CC1`: 3.9%.
For the compound `CC(C)c1cc(Cn2c3ccccc3c(=O)n2C(C)Cn2cc(C3CC3)nn2)on1` (configuration not stated), the “activity change, negative = growth inhibition” value is 9.99%.
On to `O=c1[nH]c2cccnc2n1-c1ccc([N+](=O)[O-])cc1`, for which the “activity change, negative = growth inhibition” value was -6.6%.
Same read-out and setting: the value for `C=CCOc1ccccc1/C=N/NC(=O)Cc1ccccc1` was -0.93%.
Regarding `O=C(c1ccc2c(c1)C(=O)N(c1ccc(Cl)cc1)C2=O)N1CCN(c2ccccn2)CC1`, the “activity change, negative = growth inhibition” value was -5.02%.
Same read-out and setting: the value for `C[C@H]1CN([C@@H](C)CO)C(=O)CCCn2cc(nn2)CO[C@@H]1CN(C)S(=O)(=O)c1ccccc1C#N` was 0.957%.
For `N#C/C=C(/c1ccc(F)cc1)N1CCOCC1`, the “activity change, negative = growth inhibition” value is -2.86%.
The same measure, in the same setting: next, `O=C(NCCS(=O)(=O)c1ccc(Br)cc1)c1ccccc1Cl`: 1.81%; `CC(=O)Nc1cccc(-c2cnc3ccccc3n2)c1`: -8.99%.
For `COc1ccc(-c2nnc(SCc3cccnc3)o2)cc1`, the “activity change, negative = growth inhibition” value was -2.9%.
As to `NCCCNC(=S)NCCCN(Cc1ccc(Cl)cc1)c1ccc(Br)cn1`, the Potency was 15.8 µM (active).
`CCCCn1c(N)c(N(CC(C)C)C(=O)c2cccc(S(=O)(=O)N3CCN(C(C)=O)CC3)c2)c(=O)[nH]c1=O`: the “activity change, negative = growth inhibition” value was 4.86%.
The same measure, in the same setting: next, `Cc1ccc(OCC(=O)OCc2cc(=O)n3nc(C4CC4)sc3n2)cc1C`: 4.85%; `Cc1ccc(C=O)cc1Cl`: -16.7%.
On to `COCc1c(C(=O)NC2CCCCC2)cnn1-c1nccc(-c2ccccc2OC)n1`, for which the activity change, negative = growth inhibition is 5.12% [at 9.04 µM].
For the compound `CC(C)NC(=S)NN=C1CCCCCCCCCCC1`, the Potency is 13 µM (active).
For `Cc1[nH]c2ccccc2c1C(=O)CSCC(=O)O`, the “activity change, negative = growth inhibition” value is -19.6%.
With `C=CCOc1ccc(/C=C/C(=O)OCC(=O)NC2CCCCCC2)cc1`, the “activity change, negative = growth inhibition” value is -3.73%.
On to `COc1ccc(Cn2c(-c3ccc(Cl)cc3)c[n+]3ccccc23)cc1`, for which the Potency was 1.84 µM (active).
With `O=C(O)c1cc(S(=O)(=O)N(Cc2ccccc2)c2cccc(C(F)(F)F)c2)ccc1Cl`, the “activity change, negative = growth inhibition” value is -1.49%.
In the case of `CCOc1ccc(NC(=O)Cn2c(C)ccc(C#N)c2=O)cc1`, the “activity change, negative = growth inhibition” value was -0.0068%.
Consider `CN1C(=O)/C(=C\c2cc(Br)cs2)c2ccccc21`, for which the “activity change, negative = growth inhibition” value is -29.3%.
Take `CC(C)(C)NC(=O)COC(=O)c1cc(Cl)ccc1[N+](=O)[O-]`: the “activity change, negative = growth inhibition” value was 3.17%.
For the compound `CCOC(=O)c1c(S(=O)(=O)N2CCCC(C(=O)NCc3ccc(F)cc3)C2)c(C)n(CC)c1C` (configuration not stated), the “activity change, negative = growth inhibition” value is -14.2%.
`O=C(/C=C/c1ccco1)NC(=S)N1CCCCC1`: the “activity change, negative = growth inhibition” value is -15%.
Turning to `CCOC(=O)c1c(S(=O)(=O)NCC(=O)Nc2ccc(Cl)c(C(F)(F)F)c2)c(C)n(C)c1C`, the Potency is 18.4 µM (active).
For `CC(C)(C)c1ccc(C(=O)C[N+]2(C)CCCc3ccccc32)cc1` (configuration not stated), the Potency is 3.55 µM (active).
`CCc1cc2c(SCC(=O)Nc3ncc(Cl)c(C)c3Cl)ncnc2s1`: the “activity change, negative = growth inhibition” value is -29.6%.
Still for that read-out and setting: next, `CCc1ccc(N(C(=O)c2csnn2)C(C(=O)NC2CCCCC2)c2ccncc2)cc1` (configuration not stated): 5.47%.
Regarding `O=C(N/N=C/c1cccc(OC(=O)c2ccc([N+](=O)[O-])cc2)c1)c1cccnc1`, the “activity change, negative = growth inhibition” value was 10.5%.
Turning to `CNC(=O)CN1C(=O)c2cccnc2Sc2ccccc21`, the “activity change, negative = growth inhibition” value was -3.74%.
On to `CC(=O)Nc1ccc(Oc2ccc3c(c2)C(=O)NC3=O)cc1`, for which the “activity change, negative = growth inhibition” value is 25.5%.
With `CN(Cc1c(F)cccc1Cl)S(=O)(=O)c1cccs1`, the “activity change, negative = growth inhibition” value was -3.52%.
For `Cc1cnc(CNc2ncncc2-c2ccccc2Cl)cn1`, the “activity change, negative = growth inhibition” value is -18.5%.
Same read-out and setting: next, `CCOc1ccc(NC(=O)c2cc(S(=O)(=O)N3CCCC3)c[nH]2)cc1`: -13.5%.
As to `C=CCN(c1ccc(Cl)cc1)S(=O)(=O)c1cccc(C(=O)OCC(=O)N(C)C)c1`, the “activity change, negative = growth inhibition” value was -1.6%.
Take `O=C(CN1C(=O)/C(=C\c2ccc(C(F)(F)F)cc2)Sc2ccccc21)NCc1ccco1`: the Potency is 18.4 µM (active).
For `C=CCNC(=O)c1ccc2c3n(nc2c1)-c1ccc(C)cc1CO3`, the Potency was 20.6 µM (active).
As to `Cc1ccc(OCc2n[nH]c(=S)n2-c2ccccc2)cc1`, the “activity change, negative = growth inhibition” value was -19.1%.
With `Cc1ccc(OC(=O)CSc2nnc(-c3cccs3)o2)cc1`, the “activity change, negative = growth inhibition” value was 1.42%.
Take `NC(=O)c1ccc(Nc2ccc3nonc3c2[N+](=O)[O-])cc1`: the “activity change, negative = growth inhibition” value is 0.436%.
`O=C(Nc1ccc2nc(SCC(=O)N3CCCc4ccccc43)sc2c1)c1ccc(Cl)cc1`: the Potency was 5.17 µM (active).
